The nature of assay [1]: optical density shifts of acrAB sulA E. coli – strain DRC41, OD650, 48 h, E. coli filamentation inducer project, primary screen (AID 1152).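 Also: E. coli MC1000 strain DRC41 lacking acrAB efflux pump and sulA.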 The conditions noted are these: higher = more signal, called active from +8 up or from −8 down.
Assay [2] can be described thus: probe aLefty1 binding on compound microarray – biochemical, small-molecule microarray, 635/667 nm fluorescence, primary screen (AID 1153).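 Also: score merges spot fluorescence with signal-to-noise ratio from the scanned slide images.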 To be noted: higher = more signal.
Assay [3] in a line: plasmodial surface anion channel blockers, osmotic lysis – cell-based, P. falciparum Indochina, OD700, 1 h, primary screen (AID 1154). The conditions noted are these: P. falciparum Indochina infected RBC osmotic lysis, higher = more signal, called active from +8 up or from −8 down.
Assay [4] in a line: plasmodial surface anion channel blockers, osmotic lysis – cell-based, P. falciparum Indochina, OD700, 2 h, primary screen (AID 1155).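 Also: lysis reports solute entry through the parasite surface anion channel PSAC.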 The conditions noted are these: P. falciparum Indochina infected erythrocytes, higher = more signal, called active from +8 up or from −8 down.
Assay [5] can be described thus: changes in parasitized red cell lysis, either direction – P. falciparum Indochina, OD700, 3 h, PSAC antagonist project, primary screen (AID 1156). To be noted: P. falciparum-infected erythrocytes, osmotic lysis, higher = more signal, called active from +8 up or from −8 down.
Assay [6] is described as follows: plasmodial surface anion channel blockers, osmotic lysis – cell-based, P. falciparum Indochina, OD700, 18 h, primary screen (AID 1157). The conditions noted are these: P. falciparum Indochina infected erythrocytes, osmotic lysis OD700, 18 h; higher = more signal, called active from +8 up or from −8 down.
Assay [7] can be described thus: S6 kinase pathway phospho-S6 level changes – cell-based, A549, cytoblot, luminescence, serum-stimulated, primary screen (AID 1158).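 Also: serum-stimulated A549 lung adenocarcinoma cells; signal is phosphorylated S6 detected by cytoblot immunostaining with HRP secondary.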 The conditions noted are these: 5 h, higher = more signal.
In assay [8] the target is NADPH oxidase 2 (Homo sapiens) (UniProt P04839). In words: compounds shifting NOX2 Amplex Red fluorescence – cell-based, HEK293-NOX2, PMA-stimulated, NOX inhibitor project, primary screen (AID 1159). Also: test concentration not given here. The conditions noted are these: 45 min, higher = more signal, called active from +8 up or from −8 down.
In assay [9] the target is NADPH oxidase 4 (Homo sapiens) (UniProt Q9NPH5). Nature of the assay: compounds shifting NOX4 Amplex Red fluorescence – cell-based, HEK293-NOX4, tetracycline-induced, NOX inhibitor project, primary screen (AID 1160). The conditions noted are these: HEK293-NOX4, Amplex Red H2O2 fluorescence, 45 min; higher = more signal, called active from +8 up or from −8 down.
Assay [10] addresses NADPH oxidase 5 (Homo sapiens) (UniProt Q96PH1). In words: compounds shifting NOX5 Amplex Red fluorescence – cell-based, HEK293-NOX5, NOX inhibitor project, primary screen (AID 1161). The conditions noted are these: HEK293-NOX5, ionomycin, 45 min, higher = more signal.

Active and inactive are the calls of the source.

NADPH oxidase 4 (Homo sapiens), sequence (Q9NPH5 whole entry, looked up): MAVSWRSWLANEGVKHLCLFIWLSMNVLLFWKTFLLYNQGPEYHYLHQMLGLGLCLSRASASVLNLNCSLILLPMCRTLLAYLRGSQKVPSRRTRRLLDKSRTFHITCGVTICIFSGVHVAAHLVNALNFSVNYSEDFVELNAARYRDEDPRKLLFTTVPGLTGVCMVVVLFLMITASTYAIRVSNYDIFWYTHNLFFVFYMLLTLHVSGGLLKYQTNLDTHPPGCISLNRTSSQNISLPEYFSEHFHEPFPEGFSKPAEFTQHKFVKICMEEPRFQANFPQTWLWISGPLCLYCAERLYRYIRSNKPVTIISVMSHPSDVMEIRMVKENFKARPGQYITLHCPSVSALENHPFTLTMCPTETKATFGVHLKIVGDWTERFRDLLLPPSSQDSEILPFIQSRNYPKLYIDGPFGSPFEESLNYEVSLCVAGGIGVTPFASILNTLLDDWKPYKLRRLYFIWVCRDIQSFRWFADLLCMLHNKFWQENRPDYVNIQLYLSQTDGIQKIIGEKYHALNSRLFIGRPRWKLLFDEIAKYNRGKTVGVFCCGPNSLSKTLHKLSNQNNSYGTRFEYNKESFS
NADPH oxidase 2 (Homo sapiens), sequence (P04839 whole entry, looked up): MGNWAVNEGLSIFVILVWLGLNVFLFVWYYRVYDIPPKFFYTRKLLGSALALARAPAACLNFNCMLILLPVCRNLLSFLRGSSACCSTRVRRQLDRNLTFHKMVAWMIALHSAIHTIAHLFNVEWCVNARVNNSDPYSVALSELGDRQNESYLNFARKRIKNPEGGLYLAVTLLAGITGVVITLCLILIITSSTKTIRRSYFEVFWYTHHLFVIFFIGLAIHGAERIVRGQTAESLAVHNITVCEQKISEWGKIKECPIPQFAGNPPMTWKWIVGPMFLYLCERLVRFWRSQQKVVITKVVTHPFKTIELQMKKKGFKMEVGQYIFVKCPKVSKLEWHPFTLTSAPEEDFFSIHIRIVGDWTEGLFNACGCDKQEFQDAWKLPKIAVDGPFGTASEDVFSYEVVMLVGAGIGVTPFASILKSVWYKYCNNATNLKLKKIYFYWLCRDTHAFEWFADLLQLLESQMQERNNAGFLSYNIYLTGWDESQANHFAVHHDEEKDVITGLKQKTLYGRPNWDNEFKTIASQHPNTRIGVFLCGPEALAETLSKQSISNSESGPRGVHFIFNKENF
NADPH oxidase 5 (Homo sapiens), sequence (Q96PH1 whole entry, looked up): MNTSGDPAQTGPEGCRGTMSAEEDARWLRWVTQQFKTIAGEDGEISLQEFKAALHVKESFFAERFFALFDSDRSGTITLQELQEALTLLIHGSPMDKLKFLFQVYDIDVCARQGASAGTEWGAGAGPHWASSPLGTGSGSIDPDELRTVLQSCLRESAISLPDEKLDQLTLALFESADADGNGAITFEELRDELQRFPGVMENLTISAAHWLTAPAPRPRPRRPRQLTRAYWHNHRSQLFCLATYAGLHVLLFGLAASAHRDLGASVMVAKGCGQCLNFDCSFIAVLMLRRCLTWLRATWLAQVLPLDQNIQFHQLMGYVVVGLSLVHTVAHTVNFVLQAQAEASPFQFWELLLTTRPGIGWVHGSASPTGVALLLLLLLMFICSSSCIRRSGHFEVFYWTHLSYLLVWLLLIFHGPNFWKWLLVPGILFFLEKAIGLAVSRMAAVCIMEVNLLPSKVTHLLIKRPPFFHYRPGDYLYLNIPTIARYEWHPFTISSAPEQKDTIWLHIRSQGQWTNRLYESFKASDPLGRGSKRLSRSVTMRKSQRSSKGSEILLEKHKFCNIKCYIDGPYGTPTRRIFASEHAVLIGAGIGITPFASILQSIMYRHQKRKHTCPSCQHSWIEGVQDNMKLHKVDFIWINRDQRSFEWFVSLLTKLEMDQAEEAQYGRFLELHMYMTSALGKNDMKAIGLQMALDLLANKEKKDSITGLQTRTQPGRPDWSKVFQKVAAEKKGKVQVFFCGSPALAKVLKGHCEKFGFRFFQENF

As to `O=C(NCC(F)(F)F)[C@@H]1c2ccccc2C(=O)N(C2CCCCC2)[C@H]1c1ccc(CO)cc1`, the z-score in [1] was -0.36 (inactive); in assay [3], 0.732 (inactive); in assay [4], -0.243 (inactive); in assay [5], 0.0266 (inactive); in assay [6], 0.18 (inactive); in assay [7], -0.216. Besides, the z-score in assay [8] is 0.292 (inactive); in assay [9], -0.755 (inactive); in assay [10] it was 0.211. The composite z-score in assay [2] was -0.146.
Turning to `COCCOC(=O)N1C(=O)[C@@]2(c3cc(C#CCNC(N)=O)ccc31)[C@H](C(=O)NC[C@H](O)c1ccccc1)[C@H]1C(=O)O[C@H](c3ccccc3)[C@H](c3ccccc3)N1[C@@H]2c1ccccc1OCCO`, the z-score was -0.119 (inactive) in assay [1]; 2.05 (inactive) in [3]; 0.35 (inactive) in assay [4]; 0.927 (inactive) in [5]; 0.317 (inactive) in assay [6]; 0.239 in assay [7]. Moreover, the z-score is 1.91 (inactive) in assay [8], 1.63 (inactive) in assay [9] and -0.63 in [10]. The compound also returned a composite z-score in assay [2] of 1.28.
For the compound `O=C1c2ccccc2[C@](Cc2ccccc2I)(C(=O)NC2CC2)[C@H](c2ccc(CO)cc2)N1C1CCCCC1`, the z-score in assay [1] was 0.0304 (inactive); in assay [3], 22.5 (active); in assay [4], 5.2 (inactive); in [5], 3.82 (inactive); in assay [6], 1.36 (inactive); in assay [7] it was -0.471. In addition, the z-score in [8] is 0.478 (inactive); in assay [9], 1.06 (inactive); in assay [10], 2.45. In addition, the composite z-score in assay [2] was 0.166.
For the compound `O=C1O[C@H](c2ccccc2)[C@H](c2ccccc2)N2[C@H]1[C@@H](C(=O)O)[C@]1(C(=O)Nc3ccc(C#CC4=CCCCC4)cc31)[C@H]2c1ccccc1OCCO`, the z-score in assay [1] was -0.611 (inactive); in [3], -1.84 (inactive); in assay [4], -1.36 (inactive); in assay [5], -14.6 (active); in assay [6] it was -1.92 (inactive); in assay [7] it was 0.296. Also, the z-score in assay [8] was 2.51 (inactive); in assay [9] it was -1.94 (inactive); in assay [10] it was -1.08. The compound further came in with a composite z-score in [2] of 1.44.
As for `CC(C)C[C@@H]1NC(=O)[C@H]2C[C@@H](C(=O)NCCCCCCN(C)C)[C@@H](c3ccc(O)cc3)N2C1=O`, the z-score in [1] was -0.655 (inactive); in [3], 0.977 (inactive); in assay [4], -0.116 (inactive); in [5], -0.0599 (inactive); in [6], -0.288 (inactive); in assay [7], -0.384. The z-score in assay [8] is 0.193 (inactive); in assay [9], 0.268 (inactive); in [10], 0.0226. Moreover, in [2], the composite z-score is -0.0573.
With `COCCOC(=O)N1C(=O)[C@@]2(c3ccccc31)[C@H](c1ccc(O)cc1)N1[C@H](c3ccccc3)[C@H](c3ccccc3)OC(=O)[C@H]1[C@@H]2C(=O)NC[C@H](O)c1ccccc1`, the z-score in [1] was 0.0221 (inactive); in [3] it was 1.06 (inactive); in assay [4] it was 0.664 (inactive); in assay [5], 0.515 (inactive); in assay [6], 0.563 (inactive); in assay [7] it was 0.104. Besides, the z-score in assay [8] was 0.873 (inactive); in [9], 0.0245 (inactive); in assay [10], 0.604. Further, in assay [2], the composite z-score is 0.132.
For `[N-]=[N+]=Nc1ccccc1C[C@]1(C(=O)NCC(O)CO)N=C(c2ccc(OCCCO)cc2)O[C@H]1c1ccccc1N=[N+]=[N-]` (stereo not given in full), the z-score in assay [1] was 0.394 (inactive); in assay [3], 29.2 (active); in assay [4] it was 29 (active); in assay [5], 0.581 (inactive); in assay [6] it was 2.68 (inactive); in assay [7], 0.0471. In addition, the z-score in assay [8] is -2.76 (inactive); in assay [9], -0.295 (inactive); in [10], -1.67. In addition, the composite z-score in assay [2] was -0.0295.
With `COc1ccc(C(O)C2C=CC3C(=O)NC(=O)C3N2Nc2ccccn2)c2ccccc12` (stereo not given), the z-score in [1] is -1.07 (inactive); in assay [3] it was 0.496 (inactive); in [4], 0.437 (inactive); in [5], -0.139 (inactive); in [6], 0.977 (inactive); in assay [7] it was -0.841. Besides, the results for the z-score in assay [8], in [9] and in assay [10] were -0.387 (inactive), -3.5 (inactive) and -2.08, respectively. The same compound yielded a composite z-score in assay [2] of -0.0625.
For the compound `CCN(CC)c1ccc(N2CC=CC34O[C@@H]5/C=C\CCC(C)OC(=O)C5[C@H]3C(=O)N(C(CO)C(C)C)[C@@H]4C2=O)cc1` (stereo not given in full), the z-score was 0.295 (inactive) in [1]; 1.82 (inactive) in [3]; 0.585 (inactive) in [4]; 0.975 (inactive) in assay [5]; 0.674 (inactive) in [6]; -0.232 in [7]. For the same compound, the z-score in [8] was 0.398 (inactive); in assay [9], -0.502 (inactive); in assay [10], 0.855. In addition, the composite z-score in assay [2] is 0.2.
Take `C=CCNC(=O)[C@@H]1[C@H]2C(=O)O[C@H](c3ccccc3)[C@H](c3ccccc3)N2[C@H](c2ccc(OCCO)cc2)[C@@]12C(=O)Nc1ccc(C#CCCO)cc12`: the z-score in [1] is -0.41 (inactive); in [3], 7.17 (inactive); in assay [4], 2.11 (inactive); in [5], 1.14 (inactive); in [6] it was 0.812 (inactive); in assay [7], -0.344. For the same compound, the z-score in assay [8] was 1.67 (inactive); in assay [9] it was 0.442 (inactive); in [10], 0.688. For the same compound, the composite z-score in assay [2] is 0.656.
For `CCc1oc(CC[C@@H](CO)NC(=O)NCCn2cc(C3(O)CCCCC3)nn2)c(C(=O)OC)c1C(=O)OC`, the z-score in assay [1] is -1.26 (inactive); in [3], 25.6 (active); in assay [4] it was 7.39 (inactive); in assay [5] it was 0.709 (inactive); in assay [6], 1.07 (inactive); in [7], -0.524. In addition, the results for the z-score in assay [8], in assay [9] and in assay [10] were -1.59 (inactive), -0.491 (inactive) and -1.14, respectively. In addition, the composite z-score in [2] is 0.0768.
In the case of `CCOC1=C2C(CN(S(=O)(=O)c3ccc(C)cc3)C2c2ccc(C)cc2)C2C(=O)N(c3ccccc3)C(=O)C2C1` (stereo not given), the z-score in assay [1] is -0.0859 (inactive); in assay [3], 1.87 (inactive); in assay [4] it was 1.24 (inactive); in assay [5], 0.398 (inactive); in assay [6] it was 0.855 (inactive); in assay [7] it was -0.258. Further, the z-score in [8] was 1.12 (inactive); in assay [9], 0.103 (inactive); in assay [10], -0.229. In assay [2], this compound registered a composite z-score of 0.0839.
For the compound `COC(=O)[C@@]1(Cc2ccccc2)[C@H]2c3cc(C(=O)N(C)C)n(CCSCCO)c3C[C@H]2CN1C(=O)c1ccccc1`, the z-score was -1.8 (inactive) in assay [1]; 1.02 (inactive) in assay [3]; 0.187 (inactive) in assay [4]; 0.189 (inactive) in assay [5]; 0.496 (inactive) in [6]; -0.199 in [7]. In addition, the z-score in assay [8] is 0.594 (inactive); in assay [9] it was 0.597 (inactive); in assay [10], -0.72. In addition, in assay [2], the composite z-score stood at 0.138.
Consider `CC(C)(C)OC(=O)CC[C@@]1(C(=O)NCCN2CCOCC2)N=C(c2ccc(OCCCO)cc2)O[C@@H]1c1ccccc1N=[N+]=[N-]`, for which the z-score in assay [1] is 0.0974 (inactive); in assay [3] it was 31.4 (active); in [4] it was 28 (active); in [5], 3.73 (inactive); in [6], 5.67 (inactive); in assay [7], -0.249. Further, the z-score in [8] is -2.91 (inactive); in [9], 0.765 (inactive); in [10] it was -1.73. Also, the composite z-score in assay [2] was found to be 0.266.
`COC(=O)[C@@]1(Cc2ccc(OC)cc2)[C@H]2c3cc(C(=O)N4CCCC4)n(Cc4ccccc4)c3C[C@H]2CN1C(=O)c1ccccc1`: the z-score in assay [1] is -1.49 (inactive); in [3], 2.81 (inactive); in [4] it was 0.496 (inactive); in assay [5], 0.748 (inactive); in assay [6] it was 0.69 (inactive); in assay [7], -0.378. Further, the z-score in assay [8] was -0.0412 (inactive); in assay [9] it was -0.857 (inactive); in [10], -3.04. The compound further displayed a composite z-score in [2] of 2.19.
Take `Cc1ccc(C(C)CC(O)C2C=CC3C(=O)N(C)C(=O)C3N2NC(=O)OC(C)(C)C)o1` (stereo not given): the z-score was -0.502 (inactive) in assay [1]; -0.205 (inactive) in assay [3]; 0.562 (inactive) in [4]; -0.168 (inactive) in assay [5]; 0.435 (inactive) in assay [6]; -0.497 in assay [7]. The results for the z-score in [8], in [9] and in assay [10] were 0.347 (inactive), -0.202 (inactive) and -0.701, respectively. The compound further returned a composite z-score in [2] of 0.196.
